Each structure is given as a SMILES string. Inconclusive results are not listed. Entries that show only a call come without a potency. A number with no mark means an inactive call. Active and inactive are the calls of the source. Calls follow the shape of the dose curve; as a rule, active = well fitted curve in the direction sought with a large enough effect in the repeat runs; inconclusive = weak or mixed curves; inactive = no such curve, though single readings can be large; an effect the other way counts as inactive or inconclusive.

We go through 38 compounds from PubChem BioAssay (Tox21).

Aryl hydrocarbon receptor (Homo sapiens), sequence (P35869 whole entry, looked up): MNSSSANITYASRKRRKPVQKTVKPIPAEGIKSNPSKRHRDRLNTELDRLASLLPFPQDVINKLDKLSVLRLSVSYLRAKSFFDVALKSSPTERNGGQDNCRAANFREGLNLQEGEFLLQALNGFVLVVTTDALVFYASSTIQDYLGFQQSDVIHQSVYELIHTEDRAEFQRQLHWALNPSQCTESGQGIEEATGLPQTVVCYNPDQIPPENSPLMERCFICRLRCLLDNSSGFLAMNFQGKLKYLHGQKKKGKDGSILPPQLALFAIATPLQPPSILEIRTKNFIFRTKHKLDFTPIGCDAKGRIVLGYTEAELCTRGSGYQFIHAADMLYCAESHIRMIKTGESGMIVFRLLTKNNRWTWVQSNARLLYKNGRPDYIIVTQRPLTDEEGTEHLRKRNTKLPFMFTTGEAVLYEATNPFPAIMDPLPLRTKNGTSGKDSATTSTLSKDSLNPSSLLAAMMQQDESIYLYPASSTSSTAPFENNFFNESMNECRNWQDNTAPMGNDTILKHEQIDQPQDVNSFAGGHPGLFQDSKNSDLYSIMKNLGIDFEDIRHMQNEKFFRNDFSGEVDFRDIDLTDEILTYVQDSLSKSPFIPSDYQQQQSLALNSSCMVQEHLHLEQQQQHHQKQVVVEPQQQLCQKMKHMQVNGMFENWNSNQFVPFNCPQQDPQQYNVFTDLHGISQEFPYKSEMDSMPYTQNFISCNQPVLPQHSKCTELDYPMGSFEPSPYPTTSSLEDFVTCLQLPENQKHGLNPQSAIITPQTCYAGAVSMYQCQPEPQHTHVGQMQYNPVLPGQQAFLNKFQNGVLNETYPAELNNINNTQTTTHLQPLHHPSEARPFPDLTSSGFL

Tested on in one test: not listed separately
Put plainly: qHTS assay to identify aromatase inhibitors - cell viability counter screen (AID 743084).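 Also: cells stimulated with testosterone during compound exposure; nearly all actives have a fitted effect of over 55% in size.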 Particulars: MCF-7 aro ERE viability, CellTiter-Fluor, 24 h; series mostly up to 70.3 µM.
Turning to `CNC(C)=O`, the outcome was inactive.

Take `CC(=O)c1ccc2ccc3ccccc3c2c1`: the compound was classed as inactive.

As to `CCN1CCN(C(=O)N[C@@H](C(=O)N[C@@H]2C(=O)N3[C@@H]2SC(C)(C)[C@H]3C(=O)O)c2ccccc2)C(=O)C1=O`, the compound was called inactive.

In the case of `Cc1ccc(O)c([N+](=O)[O-])c1`, the call was inactive.

Regarding `CC(C)(C)C(=O)CC(=O)C(C)(C)C`, the result was inactive.

On to `CC(=O)Nc1ccc(OCCOCCOc2ccc(NC(C)=O)cc2)cc1`, for which the call was inactive.

Regarding `Cc1ccc(NC(N)=O)cc1`, the compound was classed as inactive.

On to `CC(C)(C)c1ccc(N)cc1`, for which the compound was classed as inactive.

For the compound `NS(=O)(=O)c1cc2c(cc1C(F)(F)F)NCNS2(=O)=O`, the compound was called inactive.

For `Clc1cc(Cl)c(Cl)c(Cl)c1Cl`, the compound was classed as inactive.

Consider `CC(CC(=O)Cl)CC(C)(C)C` (stereo not given), for which the call was inactive.

With `NNC(=O)CCCCC(=O)NN`, the result was inactive.

Turning to `COCCCOc1cc(C[C@@H](C[C@H](N)[C@@H](O)C[C@H](C(=O)NCC(C)(C)C(N)=O)C(C)C)C(C)C)ccc1OC`, the result was inactive.

As to `CCCCS`, the compound was classed as inactive.

`C[Si](C)(C)O[Si](O)(O)O`: the compound was called inactive.

For the compound `C/C=C(\C)C=O`, the outcome was inactive.

As for `O=C(O)Cc1c(Cl)ccc(Cl)c1Cl`, the outcome was inactive.

Consider `CCCCCCCCCCCBr`, for which the outcome was inactive.

For the compound `CCCCCCCCCCCCCCCCN(C)C`, the activity change, negative = cytotoxicity was 0.21% [at 8.47 µM].

Regarding `CC(C)(O)c1ccc(C(C)(C)O)cc1`, the compound was classed as inactive.

With `O=C(OOC(=O)c1ccccc1)c1ccccc1`, the compound was called inactive.

As to `Cc1cc(C)c(C)c(C)c1`, the result was inactive.

As for `Cc1ccc(Br)cc1`, the outcome was inactive.

For `CC(=O)OC/C=C(/C)CCC=C(C)C`, the call was inactive.

For the compound `CCCCCCCCCCCCCCBr`, the compound was called inactive.

Consider `NCC1CCC(C(=O)Oc2ccc(CCC(=O)O)cc2)CC1` (stereo not given), for which the call was inactive.

On to `C[C@@H]1CC[C@@]2(OC1)O[C@H]1C[C@H]3[C@@H]4CC[C@H]5C[C@@H](O)CC[C@]5(C)[C@H]4CC(=O)[C@]3(C)[C@H]1[C@@H]2C`, for which the result was inactive.

In the case of `C=COCCCCO`, the compound was classed as inactive.

`CN(C)c1ccncc1`: the compound was classed as inactive.

`Cc1cc(C)c(N)c(Cl)c1`: the result was inactive.

`O=C(O)/C=C(\CC(=O)O)C(=O)O`: the result was inactive.

Take `COCc1nnc(-c2ccc[n+]([O-])c2)n1-c1c(Cl)c(Cl)cc2[nH]c(=O)c(=O)[nH]c12`: the compound was called inactive.

As for `Cc1ccc(N)nc1`, the outcome was inactive.

For another test, the target named is Aryl hydrocarbon receptor (Homo sapiens) (UniProt P35869). Briefly: qHTS assay to identify small molecule that activate the aryl hydrocarbon receptor (AhR) signaling pathway (AID 743085). Also: nearly all actives have a fitted effect of over 15% in size. Also: potency is read from the fitted curve at half-maximal effect.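 As to activation: HG2L7.5c1 human HepG2 liver cells with stably integrated DRE-driven firefly reporter.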 The note with it: HepG2 AhR-luc (HG2L7.5c1), luciferase, 24 h; series mostly up to 70.3 µM. The essentials:
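Steps: seed HepG2-AhR-luc cells; allow 5 h at 37C; pin-transfer test compound or vehicle; incubate 24 h at 37C; add viability dye (30 min, 37C) and read fluorescence; add luciferase substrate (30 min, RT) and read luminescence.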
For the compound `COC(=O)/C=C(\C)CCC=C(C)C`, the Potency entry was “inactive”.

In the case of `CNC(C)=O`, the Potency result is “inactive”.

Regarding `CC(=O)c1ccc2ccc3ccccc3c2c1`, the Potency was 60.8 µM (active).

In the case of `CCN1CCN(C(=O)N[C@@H](C(=O)N[C@@H]2C(=O)N3[C@@H]2SC(C)(C)[C@H]3C(=O)O)c2ccccc2)C(=O)C1=O`, the Potency entry is “inactive”.

As for `Cc1ccc(O)c([N+](=O)[O-])c1`, the Potency entry is “inactive”.

For the compound `CC(C)(C)C(=O)CC(=O)C(C)(C)C`, the Potency entry is “inactive”.

As for `CC(=O)Nc1ccc(OCCOCCOc2ccc(NC(C)=O)cc2)cc1`, the Potency result was “inactive”.

In the case of `Cc1ccc(NC(N)=O)cc1`, the Potency result was “inactive”.

For the compound `CC(C)(C)c1ccc(N)cc1`, the Potency entry was “inactive”.

Regarding `NS(=O)(=O)c1cc2c(cc1C(F)(F)F)NCNS2(=O)=O`, the Potency result is “inactive”.

With `Clc1cc(Cl)c(Cl)c(Cl)c1Cl`, the Potency result is “inactive”.

In the case of `CC(CC(=O)Cl)CC(C)(C)C` (stereo not given), the Potency result was “inactive”.

Turning to `COCCCOc1cc(C[C@@H](C[C@H](N)[C@@H](O)C[C@H](C(=O)NCC(C)(C)C(N)=O)C(C)C)C(C)C)ccc1OC`, the Potency entry is “inactive”.

In the case of `CCCCS`, the Potency result is “inactive”.

On to `C[Si](C)(C)O[Si](O)(O)O`, for which the Potency result is “inactive”.

On to `C/C=C(\C)C=O`, for which the Potency entry is “inactive”.

For the compound `O=C(O)Cc1c(Cl)ccc(Cl)c1Cl`, the Potency result was “inactive”.

On to `CCc1ccc(CC)cc1`, for which the Potency entry was “inactive”.

`CCCCCCCCCCCCCCCCN(C)C`: the activation is -0.709% [at 8.47 µM].

`O=C(OOC(=O)c1ccccc1)c1ccccc1`: the Potency result was “inactive”.

Turning to `Cc1cc(C)c(C)c(C)c1`, the Potency result was “inactive”.

Turning to `CCO[Si](CC(C)C)(OCC)OCC`, the Potency result was “inactive”.

Regarding `CC(CN1CC(=O)NC(=O)C1)N1CC(=O)NC(=O)C1` (stereo not given), the Potency result is “inactive”.

Regarding `Cc1ccc(Br)cc1`, the Potency result was “inactive”.

For the compound `CC(=O)OC/C=C(/C)CCC=C(C)C`, the Potency result is “inactive”.

For `CCCCCCCCCCCCCCBr`, the Potency result is “inactive”.

`NCC1CCC(C(=O)Oc2ccc(CCC(=O)O)cc2)CC1` (stereo not given): the Potency entry is “inactive”.

`C[C@@H]1CC[C@@]2(OC1)O[C@H]1C[C@H]3[C@@H]4CC[C@H]5C[C@@H](O)CC[C@]5(C)[C@H]4CC(=O)[C@]3(C)[C@H]1[C@@H]2C`: the Potency result was “inactive”.

On to `C=COCCCCO`, for which the Potency entry was “inactive”.

With `CN(C)c1ccncc1`, the Potency result was “inactive”.

Consider `Cc1cc(C)c(N)c(Cl)c1`, for which the Potency result was “inactive”.

In the case of `CC(C)CC(O)Cc1ccccc1` (stereo not given), the Potency entry is “inactive”.

`O=C(O)/C=C(\CC(=O)O)C(=O)O`: the Potency result is “inactive”.

Take `COCc1nnc(-c2ccc[n+]([O-])c2)n1-c1c(Cl)c(Cl)cc2[nH]c(=O)c(=O)[nH]c12`: the Potency entry was “inactive”.

Take `Cc1ccc(N)nc1`: the Potency result was “inactive”.

Tested on in the next test: not listed separately
Briefly: qHTS assay to identify small molecule that activate the aryl hydrocarbon receptor (AhR) signaling pathway - cell viability counter screen (AID 743086).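 Also: HepG2 liver cells carrying the AhR DRE luciferase reporter; nearly all actives have a fitted effect of over 45% in size.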 Particulars: HepG2-AhR-luc viability, CellTiter-Fluor, 24 h; series mostly up to 70.3 µM. An outline of the steps:
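HepG2-AhR-luc (HG2L7.5c1) cells, 4000/well, treated 24 h at 37 C with compound; viability measured as CellTiter-Fluor fluorescence after 30 min in the same wells as the luciferase read.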
On the technique in general: qHTS replaces the single test concentration by a dilution series.
For `COC(=O)/C=C(\C)CCC=C(C)C`, the outcome was inactive.

Turning to `CNC(C)=O`, the outcome was inactive.

As for `CC(=O)c1ccc2ccc3ccccc3c2c1`, the call was inactive.

With `CCN1CCN(C(=O)N[C@@H](C(=O)N[C@@H]2C(=O)N3[C@@H]2SC(C)(C)[C@H]3C(=O)O)c2ccccc2)C(=O)C1=O`, the call was inactive.

Regarding `Cc1ccc(O)c([N+](=O)[O-])c1`, the compound was called inactive.

For the compound `CC(C)(C)C(=O)CC(=O)C(C)(C)C`, the outcome was inactive.

With `CC(=O)Nc1ccc(OCCOCCOc2ccc(NC(C)=O)cc2)cc1`, the call was inactive.

Consider `Cc1ccc(NC(N)=O)cc1`, for which the compound was called inactive.

For `NS(=O)(=O)c1cc2c(cc1C(F)(F)F)NCNS2(=O)=O`, the outcome was inactive.

`Clc1cc(Cl)c(Cl)c(Cl)c1Cl`: the compound was classed as inactive.

Regarding `CC(CC(=O)Cl)CC(C)(C)C` (stereo not given), the call was inactive.

Consider `COCCCOc1cc(C[C@@H](C[C@H](N)[C@@H](O)C[C@H](C(=O)NCC(C)(C)C(N)=O)C(C)C)C(C)C)ccc1OC`, for which the result was inactive.

In the case of `CCCCS`, the compound was called inactive.

Regarding `C[Si](C)(C)O[Si](O)(O)O`, the result was inactive.

As for `C/C=C(\C)C=O`, the result was inactive.

Regarding `CCCCCCCCCCCBr`, the call was inactive.

In the case of `CCc1ccc(CC)cc1`, the outcome was inactive.

Take `CCCCCCCCCCCCCCCCN(C)C`: the viability change, negative = cytotoxic was -0.517% [at 8.47 µM].

As to `CC(C)(O)c1ccc(C(C)(C)O)cc1`, the call was inactive.

As for `O=C(OOC(=O)c1ccccc1)c1ccccc1`, the result was inactive.

Take `Cc1cc(C)c(C)c(C)c1`: the result was inactive.

On to `CC(CN1CC(=O)NC(=O)C1)N1CC(=O)NC(=O)C1` (stereo not given), for which the compound was classed as inactive.

For the compound `Cc1ccc(Br)cc1`, the result was inactive.

`CC(=O)OC/C=C(/C)CCC=C(C)C`: the call was inactive.

For `CCCCCCCCCCCCCCBr`, the compound was called inactive.

In the case of `NCC1CCC(C(=O)Oc2ccc(CCC(=O)O)cc2)CC1` (stereo not given), the compound was classed as inactive.

Turning to `C[C@@H]1CC[C@@]2(OC1)O[C@H]1C[C@H]3[C@@H]4CC[C@H]5C[C@@H](O)CC[C@]5(C)[C@H]4CC(=O)[C@]3(C)[C@H]1[C@@H]2C`, the call was inactive.

On to `Cc1cc(C)c(N)c(Cl)c1`, for which the outcome was inactive.

For the compound `CC(C)CC(O)Cc1ccccc1` (stereo not given), the compound was called inactive.

`O=C(O)/C=C(\CC(=O)O)C(=O)O`: the outcome was inactive.

Take `COCc1nnc(-c2ccc[n+]([O-])c2)n1-c1c(Cl)c(Cl)cc2[nH]c(=O)c(=O)[nH]c12`: the call was inactive.

Consider `Cc1ccc(N)nc1`, for which the compound was classed as inactive.
